Test results as given in ChEMBL document CHEMBL3988442, “University of Dundee, Small-Polar-MMV Screening Library” (2021).
The campaign covered roughly 48,000 compounds. About 13,000 (27%) showed an effect of 50% or more. Some of the results follow.

What follows are compounds tested on Wolbachia pipientis (assay: Anti-Wolbachia Cell-Based Screen). Details: 5 µM.
Type: functional
Parameters: scale not given: in the data most compounds retested in dose-response had high values

SMILES | Percent Effect [%]
CCCN1CCN(Cc2cc(Cl)cc(Cl)c2)[C@H]2CS(=O)(=O)C[C@H]21 | 3.846
CNC(=O)[C@H]1C[C@@H]2CN(C(=O)c3cscn3)C[C@@H]2N1S(C)(=O)=O | -14.13
CS(=O)(=O)N1CCc2sc(C(=O)NCCc3ccccn3)cc21 | 98.67
N#CC1(C(=O)N2CCN(Cc3ccon3)CC2)CCC1 | -11.71
Cc1cccc(CN2Cc3ncn(C)c3C(COCC(=O)N(C)C)C2)n1.O=C(O)C(F)(F)F.O=C(O)C(F)(F)F.O=C(O)C(F)(F)F (stereo not given) | 115.6
CN(C(=O)CN1CCC(c2cc3ccccc3[nH]2)CC1)C(C)(C)C#N | -0.1259
CNC(=O)[C@H]1C[C@@H]2CN(S(=O)(=O)c3cccc(F)c3)C[C@@H]2N1C.O=C(O)C(F)(F)F | -6.312
CNC(=O)[C@H]1C[C@@H]2CN(C(=O)c3ccc(C)o3)C[C@@H]2N1S(C)(=O)=O | 94.93
CCN(C(=O)NCc1ccccc1OC(F)F)C(C)c1cccnc1 (stereo not given) | -11.48
O=C(NCc1ccccn1)[C@@]12CCO[C@@H]1CCN(c1ncccn1)C2 | 99.07
Cn1cccc1C(=O)N1CCCC2(CCCN2S(C)(=O)=O)C1 (stereo not given) | 2.477
Cc1noc(C)c1CCC(=O)N[C@@H]1CCC[C@@H](Oc2cccnc2)[C@@H]1O | 114.3
CC(C)=CCN1CCOC(Cn2cccn2)C1 (stereo not given) | 136
Cc1cc(C)n(-c2ccnc(N3CCC(C(=O)N4CCCC4)CC3)n2)n1 | 4.916
CN1Cc2c(C(=O)Nc3cccnc3)ncn2-c2ccccc2S1(=O)=O.O=C(O)C(F)(F)F | -4.618
CCc1ccc(CCNc2ncnc3c2CCN(C(=O)C2CC2)C3)cc1 | -23.9
CC(C)CC(=O)N1CCCn2cnc(CN3CCCC3=O)c2C1 | 1.077
CCN1CCC(NC(=O)CNC(C)Cn2cccn2)CC1 (stereo not given) | 5.956
CN(C)c1cnn(CC(=O)N2Cc3ccccc3C2)c(=O)c1 | 8.607
Cc1nn(-c2ccccc2)c(C)c1CNC(=O)NC1CC(=O)N(C)C1 (stereo not given) | 1.592
CC(C)OCc1ncn2c1CN(CC1CC1)CCC2.O=C(O)C(F)(F)F | 10.37
N#Cc1cccnc1NC1CCN(c2ccccc2OC(F)F)C1=O (stereo not given) | -11.66
O=C(NCCN1CCOC1=O)c1ccc2sccc2c1 | -4.154
COCc1nc(C2CC2)nn1-c1ccccc1Cl | -16.97
Cc1[nH]ncc1C(=O)NCC1CCC2(CC1)OCCO2 | -7.861

SMILES | Percent Effect [%]
Cn1cccc1C(=O)N[C@@H]1CN(S(C)(=O)=O)[C@@H]2COC[C@@H]21 | -0.3534
COCC(O)CN1CCC(=O)N(Cc2ccco2)Cc2ccccc21 (stereo not given) | 86.65
COc1ccc2cccc(CC(=O)NCCc3n[nH]c(=O)[nH]3)c2c1 | -7.606
c1ccc(COC[C@@H]2CC[C@H]3[C@H](CCN3c3ncccn3)O2)nc1 | -9.448
CN(C)CCN(Cc1ccc(Cl)cc1)C(=O)c1ccncc1 | -4.798
CS(=O)(=O)NCCC(=O)NC1(c2ccc(F)cc2)CCCC1 | -19.35
O=C1O[C@@H]2CN(S(=O)(=O)N3CCCC3)C[C@@H]2N1CCc1cccc(Cl)c1 | 9.806
Cc1ncnc(NC(CC(C)(C)C)c2cccnc2)c1C (stereo not given) | -0.1537
CC1COCCN1C(=O)c1cnccn1 (stereo not given) | 93.18
CN(C)C(=O)c1c[nH]nc1-c1ccc(CNC(=O)c2cnccn2)cc1 | 109.4
COc1cccc([C@H]2CN(C(C)=O)[C@@H]3CCN(Cc4ccsc4)C[C@H]23)c1.Cl | 57.96
Cc1cnn(CC2CCCCN2C(=O)c2ccnc(N(C)C)c2)c1 (stereo not given) | -6.114
Cc1cnc(N2CCC3(CC2)CC(NS(C)(=O)=O)CO3)nc1 (stereo not given) | -15.37
CCC(CC)c1cc(CNC(=O)N2CCC(n3cncn3)CC2)on1 | -7.222
CCOCCNS(=O)(=O)c1cc(C)c2nc(O)cc(C)c2c1 | 93.93
c1ncc2c(n1)CN(CC1CCCCO1)CC2 (stereo not given) | -13.48
NC(=O)c1cc(-c2cccc(C(=O)O)c2)cs1 | 7.533
Cc1nc(CN2CCCC2Cn2ccnc2C(C)C)nc2ccccc12 (stereo not given) | 0.1374
Cn1cccc1C(=O)NCc1cnc2n1CCN(CC1CC1)C2.O=C(O)C(F)(F)F | -11
CCc1ccc(NC(=O)N2C[C@H]3C[C@H](C(=O)NC)[C@@H](C2)O3)cc1 | -8.923
Cc1nccc(-c2ccccc2)c1C(=O)N1CCC2(CC(=O)NC2=O)C1 (stereo not given) | -6.27
Cc1cc(CNC(=O)c2ccc(C(C)N3CCCCC3)o2)[nH]n1 (stereo not given) | -3.545
COCCN1CCC(CN(C)c2nc3c(s2)c(C)nn3C)C1 (stereo not given) | -0.8373
COc1cccc(-c2cc(C3CCCNC3)ccn2)c1 (stereo not given) | 179.8
CN1CCC2(CC1)CC(NC(=O)c1csnn1)c1ccccc1O2.O=C(O)C(F)(F)F (stereo not given) | -8.669

SMILES | Percent Effect [%]
Cn1c2ccccc2c2ncn(CCCN3CCOCC3)c(=O)c21 | 106.3
Cc1cnc(C(=O)N2CCC3(CC2)CC(c2ccncc2)C(=O)N3)cn1 (stereo not given) | -2.987
O=C(CN1CCCS1(=O)=O)Nc1ccc(OC(F)F)cc1 | 5.702
OC(COCc1ccc(Cl)cc1)CN1CCC(c2ccn[nH]2)CC1 (stereo not given) | -1.567
CCc1cc(C(=O)N2CCCC(c3[nH]ncc3S(C)(=O)=O)C2)no1 (stereo not given) | 122.4
CS(=O)(=O)CCN1CCC(=Cc2ccccc2)CC1 | 3.303
CCC(NC(=O)Cn1ccc(=O)n(C)c1=O)c1ccc(OC)cc1 (stereo not given) | 1.056
COc1c(C)cnc(CN(C)C(=O)c2cccc(NC(N)=O)c2)c1C | 7.754
Cn1cc(C(=O)Nc2ccc3c(c2)N(C(=O)c2ccco2)CC3)nn1 | 115.2
CCc1noc(C2CCN(C(=O)CCn3nc(C)cc3C)CC2)n1 | 2.839
COc1cc(NC(=O)c2cscn2)ncn1 | -4.682
CC(C)S(=O)(=O)N1C[C@H]2OC(=O)N(CCc3cccc(Cl)c3)[C@H]2C1 | -13.46
CCc1nccn1C1CCCN(C(=O)c2cccc3c2OCO3)C1 (stereo not given) | 115.7
O=C(NCC1CC1)c1cc(Br)cnc1N1CCCCC1 | 74.44
CCCN(C(=O)c1cnns1)C1CCCN(Cc2ccccc2)C1 (stereo not given) | 20.84
O=C(c1cccc(S(=O)(=O)NCCc2nccs2)c1)N1CCOCC1 | -12.77
CS(=O)(=O)Cc1nc(CN2CCCc3sccc3C2)cs1 | 11.89
Cc1nn(C)c(N2CCOCC2)c1CNC(C)c1ccco1 (stereo not given) | -14.65
Cc1ccccc1-n1cc(-c2ccnc(N[C@@H](CO)C(C)C)n2)cn1 | -0.1007
CC(NC(=O)Nc1nccs1)C(=O)NC1CCCC1 (stereo not given) | 13.07
CN(C)c1ncccc1CNC(=O)NCC(c1cccs1)N(C)C (stereo not given) | 101.5
CN(Cc1ccco1)C(=O)CN1CCCC1c1cccs1 (stereo not given) | -12.25
CCN1CCC(CC(=O)NCCc2nc(C)c(Cl)s2)CC1 | -2.005
O=C([C@@H]1CCS(=O)(=O)[C@@H]2CN(c3ncccn3)C[C@@H]21)N1CCOCC1 | 104.7
CSc1cc2c(cc1NC(=O)NCC(=O)N(C)C)OCCO2 | -7.029

SMILES | Percent Effect [%]
CC1c2ncc(CN3CCN(C)CC3)n2CCN1Cc1ccc(F)cc1.O=C(O)C(F)(F)F.O=C(O)C(F)(F)F.O=C(O)C(F)(F)F (stereo not given) | 94.11
COCCCC1(CO)CCCN(CCOC)C1 (stereo not given) | 5.578
CC(C)n1c(=O)c2ccccc2n(CCN(C)C)c1=O.Cl | 91.55
CCn1nc(CC(C)C)cc1C(=O)N1CCOCC(O)C1 (stereo not given) | 14.61
Cc1ccc(CNC(=O)c2c[nH]nc2NC(=O)C2COCCO2)cc1 (stereo not given) | -26.91
O=C(c1ccc[nH]1)N1CCc2ncc(Cn3cccn3)n2CC1 | 112.6
COCCn1ccnc1C1CCCN(C(=O)c2ccncc2F)C1 (stereo not given) | 0
COC(=O)CCNC(=O)c1ccc(NC(=O)N(C)CC(C)C)cc1 | 21.34
Cc1cccc(O[C@H]2COCCN(Cc3sc(C)nc3C)C2)n1 | 12.2
COCCNC(=O)Nc1cc2c(cc1SC)OCCO2 | 8.638
CCS(=O)(=O)c1ccc(N2CCC(N)CC2)cc1 | -6.106
CNC(=O)C1CCCCN1C(=O)CCn1cnc2sccc2c1=O (stereo not given) | 2.602
CCCn1ccnc1CN1CCc2[nH]cnc2C1Cc1ccccc1 (stereo not given) | -1.947
CC1CN(C(=O)CN(Cc2ccccc2)C2CC2)CCO1 (stereo not given) | 126.4
Cc1nnc([C@H]2C[C@H]3CN(C(=O)Cc4ccc(F)cc4)CC[C@@H]3O2)o1 | -15.1
Cc1csc(N2CCN(Cc3ccccn3)CC2C)n1 (stereo not given) | 18.1
CCOC(=O)C1CCCN(c2ccc(-c3nc(C)no3)cn2)C1 (stereo not given) | -3.256
CCCn1ncc(CN(Cc2cccnc2)Cc2ccsc2)c1C | -8.215
CCNC(=O)C1CCN(Cn2nc(-c3ccc(F)cc3)oc2=O)CC1 | 109.5
CC(=O)N1CCC2(CC1)c1ncc(-c3ccc(F)cc3)n1CCN2C | 95.01
CCS(=O)(=O)N1CCN(C(C)c2ccccc2OC)CC1 (stereo not given) | 10.43
CCCNC(=O)CCC(=O)N1CCC(c2n[nH]c(C3CC3)n2)CC1 | -17.72
C/N=C1/c2cc3cc(OC)ccc3n2CCN1Cc1ccccc1.Cl | 86.74
CC(C)NC(=O)[C@@H]1C[C@@H](N)CN1C(=O)CCSCc1ccc(F)cc1 | -8.578
Cc1nn(C)c(Cl)c1S(=O)(=O)N(CC(N)=O)CC(C)C | -2.815
